Experimental data as given in PubChem BioAssay (NCI).
About 83,000 compounds went through this panel and 20% of them were active in at least one assay; those are over-represented in the sample as a whole.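 Method: cells in 96-well plates; compound added at one concentration; 48 h incubation; percent growth measured; values under 10 scored active.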 Values without a mark were called inactive. Active and inactive are the calls of the source.

Tests used:
Experiment in all cases: NCI-60 one-dose screen, 48 h (100 = growth as untreated, 0 = no growth, -100 = all killed)
DU-145 prostate = details: 10 µM unless noted
K-562 leukemia = details: 10 µM unless noted
MALME-3M melanoma = details: 10 µM unless noted
MDA-MB-231 breast = details: 10 µM unless noted
SF-268 CNS = details: 10 µM unless noted
SF-295 CNS = details: 10 µM unless noted
SF-539 CNS = details: 10 µM unless noted
M14 melanoma = details: 10 µM unless noted
HCT-15 colon = details: 10 µM unless noted
HT29 colon = details: 10 µM unless noted
SNB-75 CNS = details: 10 µM unless noted
SNB-19 CNS = details: 10 µM unless noted
U251 CNS = details: 10 µM unless noted
PC-3 prostate = details: 10 µM unless noted
SK-MEL-5 melanoma = details: 10 µM unless noted
UACC-62 melanoma = details: 10 µM unless noted
LOX IMVI melanoma = details: 10 µM unless noted
SK-MEL-28 melanoma = details: 10 µM unless noted
UACC-257 melanoma = details: 10 µM

Row | SMILES | growth (DU-145 prostate) | growth (K-562 leukemia) | growth (MALME-3M melanoma) | growth (MDA-MB-231 breast) | growth (SF-268 CNS) | growth (SF-295 CNS) | growth (SF-539 CNS) | growth (M14 melanoma) | growth (HCT-15 colon) [%] | growth (HT29 colon) | growth (SNB-75 CNS) | growth (SNB-19 CNS) [%] | growth (U251 CNS) | growth (PC-3 prostate) [%] | growth (SK-MEL-5 melanoma) | growth (UACC-62 melanoma) | growth (LOX IMVI melanoma) [%] | growth (SK-MEL-28 melanoma) [%] | growth (UACC-257 melanoma) [%]
1 | c1cncc(CNc2ccccc2-c2nnc(Nc3ccc4c(c3)OCCO4)o2)c1 | -5.96% (active) | 14.2% | 80.2% | 26.4% | 18.7% | 12.2% | 4.68% (active) | 12.7% | 19 | 2.31% (active) | 33.1% | 38.1 | 30.8% | 36.5 | -9.92% (active) | 39.8% | 27.1 | 68.9 | 
2 | CC(C)C(C(=O)CCN(C)C)c1ccc(Cl)cc1 (stereo unspecified) | 88.6% | 96.7% | -90.7% (active) | 101% | 100% | 106% | 103% | 92.5% | 92.6 | 106% | 87.8% | 95.1 | 83.7% | 86.9 | 102% | 89.7% | 98.5 | 107 | 
3 | Nc1nc(-c2cc3ccccc3o2)cc(=O)c(=O)[nH]1 | 108% | 103% | 94.3% | 98.3% | 96.5% | 109% | 89.3% | 106% | 103 | 99.7% | 102% | 86.6 | 91.9% | 97.7 | 90.4% | 94.6% | 98.6 | 112 | 
4 | NC(=O)c1c(NC(=O)c2ccc(OCC3CCCO3)cc2)sc2c1CCCC2 (stereo unspecified) | 105% | 134% | 82.4% | 96.6% | 109% | 93.8% | 100% | 108% | 101 | 105% | 135% | 106 | 95.2% | 74.4 | 78.2% | 85% | 105 | 125 | 
5 | COc1ccc(OC)c(NC(=O)c2cc(S(=O)(=O)N3CCc4ccccc43)ccc2OC)c1 | 84.9% | 103% | 111% | 71.8% | 95.9% | 73.4% | 82.9% | 98.8% | 107 | 76.7% | 85.1% | 75.9 | 92.1% | 88.5 | 67.6% | 79.2% | 94.7 | 131 | 
6 | C#CCN1C(=O)/C(=c2\sc3n(c2=O)C2C(NN=3)N(CC)C(=O)N2CC)c2ccccc21 (stereo unspecified) | 14.8% | 7.6% (active) | 43.6% | 21% | 50% | -13% (active) | -39.7% (active) | 26.1% | 16 | 7.7% (active) | -25.2% (active) | 28 | 11.2% | 22.7 | 12.4% | 25.2% | 27.1 | 43.4 | 
7 | O=c1oc2c([nH]c3ccc4ccccc4c32)c2ccccc12 | 106% | 124% | 115% | 112% | 115% | 99.6% | 102% | 109% | 105 | 111% | 126% | 108 | 100% | 97.7 | 85.5% | 93.8% | 98.8 | 134 | 
8 | CCN1C(=O)/C(=c2\sc3n(c2=O)C2C(NN=3)N(CC)C(=S)N2CC)c2ccccc21 (stereo unspecified) | 115% | 98% | 93.2% | 96.3% | 90.2% | 100% | 96.3% | 96.2% | 100 | 111% | 84.6% | 97.2 | 97.3% | 94 | 103% | 97.8% | 98.4 | 108 | 
9 | COc1cc(C2C=C(C)N=C3SC=CN32)cc(OC)c1OC (stereo unspecified) | 112% | 123% | 104% | 100% | 104% | 108% | 116% | 107% | 106 | 110% | 94.7% | 107 | 103% | 94.5 | 106% | 107% | 97.8 | 109 | 102
10 | CCN1C(=O)N(CC)C2Nn3c(s/c(=C\c4cccc(F)c4)c3=O)=NC21 (stereo unspecified) | 59.1% | 26.8% | 72.3% | 66.5% | 76.1% | 61.1% | 68.3% | 89.6% | 56.6 | 39.1% | 6.29% (active) | 80.7 | 73.2% | 52.9 | 42.6% | 67.7% | 69.7 | 75.6 | 
11 | COc1cc(C2C3=C(COC3=O)Nc3c2ccc2c3CCCC2)cc2c1OCO2 (stereo unspecified) | -24.7% (active) | 12.7% | 92.1% | 6.67% (active) | 8.63% (active) | 13.3% | 4.95% (active) | 13.3% | 11.2 | -3.84% (active) | 34.3% | 36.1 | 23.1% | 31.7 | -18.8% (active) | 36.4% | 27.7 | 70.1 | 
12 | CCc1cccc(C)c1NC(=O)c1sc2nc3c(cc2c1N)C(=O)CCC3 | 14.2% | 8.64% (active) | 45.1% | 31% | 42.7% | 10.8% | -14.4% (active) | 12.5% | 32.8 | 6.1% (active) |  | 67.9 |  | 23.3 | 17% | 46.5% |  | 42.9 | 66.6
13 | Cc1cc(Nc2nc(-c3ccc(F)cc3)nc3ccccc23)n[nH]1 | 77.1% | 36.6% | 57% | 78.7% | 63.3% | 64.4% | 66.6% | 53.5% | 33.9 | 22.5% | -21% (active) | 80.2 | 88.4% | 56.5 | 73.7% | 40.8% | 32.6 | 56.3 | 47.2
14 | COc1cccc2cc(-c3cc4ccccc4[nH]3)c(=NC(=O)c3ccc(Cl)cc3)oc12 | 85.5% | 39.7% | 58.5% | 54.3% | 53.5% | 67.3% | 58.2% | -28.9% (active) | 43.3 | 64.4% | 5.92% (active) | 53.5 | 43.9% | 38.5 | 81.7% | 73.8% | 75.5 | 82.2 | 
15 | Nc1c(C(=O)Nc2cccc(C(F)(F)F)c2)sc2nc3c(cc12)C(O)CCC3 (stereo unspecified) | 9.15% (active) | 14.4% | 51.2% | 61.9% | 45.6% | 27.2% | 21.6% | 30.9% | 36.7 | 17.7% |  | 86.8 | 16.8% | 23.4 | 25.7% | 41.4% | 47.8 | 49 | 44.2
16 | COc1cc(OC)cc(-c2n[nH]nc2-c2ccc3c(c2)OCO3)c1 | 25.1% | 16.7% | 67.7% | 18.9% | 52% | 1.21% (active) | -31% (active) | 14.5% | 25.7 | 1% (active) | -8.14% (active) | 45.1 |  | 19.4 | 20.2% | 27.5% | 34.4 | 32 | 71.4
17 | CSc1nc(-c2cc3ccccc3o2)cc(-c2ccc(Cl)cc2)c1C#N | 68.5% | 63.4% | 89.3% | 27.8% | 51.7% | 9.92% (active) | -7.47% (active) | 67.6% | 31.1 | -50.6% (active) | -36% (active) | 55.1 | 6.2% (active) | 22.2 | 55.3% | -17.1% (active) | 16.8 | 65.2 | 
